Results on 20 compounds are retold here after the supplement of paper PMC11150407.

Hit rate of the full screen: of about 2,100 compounds, about 180 (8.6%) showed an effect of 50% or more. The list comes from a sample in which strong results are over-represented; it also holds similar structures and randomly drawn compounds.

This test has as its system MOLM1 and UCSD/AML1 (averaged). Put plainly: cell viability relative to DMSO control (POC); higher = less growth inhibition. The note with it: 1 µM; 72 h. How it is done: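 Primary viability screen in the 3q26 EVI1-high AML cell lines MOLM1 and UCSD/AML1 (1.5e3 cells/well, 384-well), compounds at 1 uM for 72 h. ATP CellTiter-Glo read-out given as percent of viable cells over DMSO control (POC), averaged over duplicates. DMSO was the negative control and 5 uM etoposide the positive control. This mapping covers the MicroSource Spectrum and Selleck anticancer libraries (drug names).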
`COc1ccc([C@H]2Oc3cc(OC)cc(OC)c3C[C@H]2O)cc1`: the cell viability came to 98.4%. As for `COC(=O)C[C@H]1C2(C)CC34OC5(C)O[C@@]6([C@H](OC)C(OC(=O)C(C)C)[C@]7(C)C(/C(=C(/OC)C(C)C)C(=O)O[C@H]7c7ccoc7)[C@@]6(O5)[C@H](OC)[C@@]3(OC)C2OC(C)=O)[C@]14C` (stereo not given in full), the cell viability worked out at 105%.

In the case of `Cc1c(C(=O)O)c(O)cc2c1C(=O)c1c(O)c([C@@H]3O[C@H](CO)[C@@H](O)[C@H](O)[C@H]3O)c(O)c(O)c1C2=O`, the cell viability came to 92.5%.

Turning to `O=C(O)c1cccc(O)c1O`, the cell viability worked out at 107%. Next, `C[C@H]1[C@H](C)CC[C@]2(CO)CC[C@]3(C)C(=CC[C@@H]4[C@@]5(C)CC[C@H](O)C(C)(C)[C@@H]5CC[C@]43C)[C@H]12`: 110%; `CC(=O)O[C@@H]1CC2C(C)(C)C(=O)CC[C@]2(C)C2CC[C@]3(C)C(=CC(=O)O[C@H]3c3ccoc3)[C@@]21C` (stereo not given in full): 110%; `COc1c(OC)c2occc2c2oc(=O)ccc12`: 117%. For `CC(=O)O[C@H]1CC[C@]2(C)[C@H]3CC=C4[C@@H]5CC(C)(C)CC[C@]5(C)CC[C@@]4(C)[C@]3(C)CC[C@H]2C1(C)C` [beta-AMYRIN ACETATE] the value was 107%; for `CC(=O)CC(=O)CCC(=O)O`, 96.2%.

In the case of `CCOC(=O)c1c(C)cc(O)cc1O`, the cell viability is 104%. For `CC1=CCCC(C)=CCC(C)(C)C=CC1` [HUMULENE (alpha)] the value was 113%. For `CN(C)Cc1ccc(-c2nc3cccc4c3n2CCNC4=O)cc1` the value was 100%. For `CCC(=O)N1CCN(c2ccc(-n3c(=O)ccc4cnc5ccc(-c6cnc7ccccc7c6)cc5c43)cc2C(F)(F)F)CC1` [Torin 1] the value was 20.8%. With `Nc1ccc(-c2ccc3ncc4ccc(=O)n(-c5cccc(C(F)(F)F)c5)c4c3c2)cn1` [Torin 2], the cell viability is 10%. Turning to `COc1ccc2c3n(c(=NC(=O)c4cccnc4)nc2c1OC)CCN3`, the cell viability amounted to 64.3%. `COc1cc(C)c(C(=O)O)c(O)c1`: the cell viability was 100%.

In the case of `S=C(NCc1ccc2c(c1)OCO2)N1CCN(c2ncnc3c2oc2ccccc23)CC1` [Amuvatinib (MP-470)], the cell viability stood at 77.9%. Next, `COC(=O)[C@@H]1OC(=O)[C@H]2O[C@@]23[C@@]1(C)CCC1[C@@]2(C)CCC(=O)C(C)(C)C2C[C@@H](OC(C)=O)[C@]13C` (stereo not given in full): 99%; `O=C(Nc1c[nH]nc1-c1nc2ccc(CN3CCOCC3)cc2[nH]1)NC1CC1`: 17.5%.

For the compound `CC(=O)Oc1cc(OC(C)=O)c2c(c1)O[C@H](c1ccc(OC(C)=O)c(OC(C)=O)c1)[C@H](OC(C)=O)C2`, the cell viability was found to be 104%.

In general, cell viability refers to a read-out of living cells in per cent, often relative to untreated cells.
